Active and inactive are the calls of the source.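 The calls were made as follows: active = compounds killing one labelled cell type while sparing the other, by normalised counts and ratio limits, not self-fluorescent; inactive = the rest.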
Assay: EMT-state selective cytotoxicity in co-culture – imaging, PC-3E GFP, TEM4-18 mCherry, primary screen (AID 1345086);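 also: cells exposed to compound for 72 h before imaging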;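 as to red/green cell ratio (normalised): normalised mesenchymal count divided by normalised epithelial count so high means epithelial killing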
Settings: PC-3E GFP / TEM4-18 mCherry co-culture, imaging cell counts, at 1 µM; for red/green cell ratio (normalised): actives lie on both sides, counts scaled to control wells, 1 = unselective
[1] = measured here: epithelial PC-3E GFP cell survival
[2] = measured here: mesenchymal TEM4-18 mCherry cell survival

Row | Structure (SMILES) | red/green cell ratio (normalised) | normalised cell number [1] | normalised cell number [2]
1 | O=C(O)c1ccc(-c2ccccc2)cc1 | 0.96 (inactive) | 1.01 | 0.97
2 | COc1cc(N)cc(OC)c1 | 0.94 (inactive) | 0.97 | 0.91
3 | CC(=O)OCC1O[C@H](Sc2ccc(C)cc2)[C@@H]2[C@@H](OC(=O)N2C(=O)OCc2ccccc2)C1OC(C)=O (some centres undefined) | 0.78 (inactive) | 1.24 | 0.96
4 | O=C(O)CCC(=O)OC1C(CO)O[C@H](Sc2ccccc2)[C@H]2NC(=O)O[C@@H]12 (some centres undefined) | 1.26 (inactive) | 0.84 | 1.06
5 | C/C=C/[C@@H]1OC2=C(C(=O)O[C@H]2C)[C@H](O)[C@H]1O | 0.96 (inactive) | 0.76 | 0.73
6 | CC(=O)O[C@H]1CC2CCC3C(CC[C@@]4(C)C3C[C@H]([N+]3(C)CCCCC3)[C@@H]4OC(C)=O)[C@@]2(C)C[C@@H]1[N+]1(C)CCCCC1 (some centres undefined) | 0.99 (inactive) | 0.95 | 0.94
7 | C=C[C@](C)(O)CC[C@@H]1[C@@]2(C)CCCC(C)(C)[C@@H]2CC[C@]1(C)O | 1.05 (inactive) | 1.16 | 1.21
8 | COc1cc(O)c2c(c1)C(=O)C1=C(C2=O)C(OC)OC1 (centres undefined) | 1.02 (inactive) | 0.9 | 0.92
9 | CC(=O)OC1CCC2(C)C(=CC=C3C2CCC2(C)C3CCC2C(C)/C=C/C(C)C(C)C)C1(C)C (centres undefined) | 1.04 (inactive) | 0.92 | 0.96
10 | COC1=CC(=O)C[C@@H](C)[C@]12Cc1c(Cl)c(OC)cc(OC)c1C2=O | 0.76 (inactive) | 1.33 | 1.01
11 | COC(=O)NC1[C@@H](O)C(O)C(CO)O[C@H]1Sc1ccccc1 (some centres undefined) | 0.91 (inactive) | 1.06 | 0.96
12 | [N-]=[N+]=N[C@H]1[C@H](Sc2ccccc2)OC(CO)C(O)[C@@H]1O (some centres undefined) | 0.98 (inactive) | 1.08 | 1.06
13 | C[C@H]1[C@H](C)CC[C@]2(C(=O)O)CC[C@]3(C)C(=CCC4[C@@]5(C)C[C@@H](O)[C@H](O)[C@@](C)(CO)C5CC[C@]43C)[C@H]12 (some centres undefined) | 1.16 (inactive) | 0.97 | 1.13
14 | CC(CC(=O)N1CCOC1=O)N1C(=S)OC[C@@H]1Cc1ccccc1 (some centres undefined) | 1.09 (inactive) | 0.88 | 0.95
15 | O=C(O)CC1OCc2c(O)cccc21 (centres undefined) | 0.47 (inactive) | 0.95 | 0.44
16 | COc1cc(OC)c2c(c1)OC(c1ccccc1)CC2=O (centres undefined) | 1.1 (inactive) | 0.99 | 1.08
17 | CO[C@H]1CC(O[C@@H]2/C(C)=C/C[C@@H]3C[C@@H](C[C@]4(CC[C@H](C)[C@@H](C5CCCCC5)O4)O3)OC(=O)[C@@H]3C=C(C)/C(=N/O)C4OC/C(=C\C=C\[C@@H]2C)[C@]43O)O[C@@H](C)C1O (some centres undefined) | 1.11 (inactive) | 1.23 | 1.36
18 | CC(CC(=O)N1C(=O)OC[C@H]1c1ccccc1)N1CCSC1=S (some centres undefined) | 0.94 (inactive) | 1.15 | 1.08
19 | O=C(O)c1cn(C2CC2)c2cc(N3CCN(c4ncncn4)CC3)c(F)cc2c1=O | 1.22 (inactive) | 0.88 | 1.08
20 | COC(=O)[C@@H](C)Oc1ccc(O)cc1 | 1.27 (inactive) | 0.93 | 1.18
21 | COc1c(N2CC[C@@H](CN)C2)c(F)cc2c(=O)c(C(=O)O)cn(CCc3ccccc3)c12 | 1.14 (inactive) | 0.87 | 1
22 | O=C1CCC[C@@H](N2C(=S)OC[C@H]2c2ccccc2)C1 | 0.91 (inactive) | 1.1 | 1.01
23 | CCC1OC(=O)[C@H](C)C(=O)[C@H](C)[C@@H](OC2O[C@H](C)C[C@H](N(C)C)[C@H]2O)[C@](C)(OC)C[C@@H](C)C(=O)[C@H](C)[C@H]2N(CCCCn3cnc(-c4cccnc4)c3)C(=O)O[C@@]12C (some centres undefined) | 1.16 (inactive) | 1.06 | 1.23
24 | C/C=C/[C@@H]1CC[C@@H]2C[C@H](C)CC[C@H]2[C@]1(C)C(=O)[C@H]1OC(=O)[C@@H](CO)N(C)C1=O | 1.09 (inactive) | 1.06 | 1.15
25 | O=C(O)c1cn(C2CC2)c2cc(N3CCN(c4ccc(Cl)cc4Cl)CC3)c(F)cc2c1=O | 0.98 (inactive) | 1 | 0.98
26 | O=C1C=CC2(Oc3cccc4cccc(c34)O2)[C@H]2[C@H]1[C@@H](O)C=C[C@H]2O | 0.98 (inactive) | 1.06 | 1.04
27 | CC1OC(O[C@H]2/C=C/C=C/C=C/C=C/C=C/C=C/C=C/[C@H](C)[C@@H](O)[C@@H](C)[C@H](C)OC(=O)CC(O)CC(O)CCC(O)C(O)CC(O)C[C@]3(O)C[C@H](O)C(C(=O)O)C(C2)O3)C(O)[C@@H](N)C1O (some centres undefined) | 1 (inactive) | 1.18 | 1.18
28 | COc1c(F)c(F)cc2c(=S)c(C(=O)O)cn(C3CC3)c12 | 0.91 (inactive) | 1.14 | 1.04

Source: PubChem BioAssay
